# The panel holds about 83,000 compounds, 20% with a hit somewhere; the sample as a whole holds those more often.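 A percent growth of 40 corresponds to 60% growth inhibition; 0 means no net growth; -100 means all cells died. Active threshold: below 10.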 Unmarked numbers belong to inactive results. Calls of active or inactive are those of the source.
# Test system: NCI-H23 lung
# Assay: NCI-60 one-dose screen, 48 h (100 = growth as untreated, 0 = no growth, -100 = all killed)
# Details: 10 µM unless noted
# Procedure: Growth inhibition of the NCI-H23 human Non-Small Cell Lung tumor cell line is measured as a screen for anti-cancer activity. Cells are grown in 96 well plates and exposed to the test compound for 48 hours. Compounds are tested at a single concentration, which is 10^-5 M for most compounds. The reported endpoint is percent growth (GI% or GIPRCNT), where numbers from 0 - 100% represent growth inhibition, and numbers from -100% - 0 represent cell death. For example, a value of 40 represents 60% growth inhibition. A value of 0 means no net growth occurred over the course of the experiment. A value of -40 indicates 40% of cells at the beginning of the experiment died by the end of the experiment. A value of -100 means all cells are dead at the end of the experiment.
# NCI-60 Human Tumor Cell Lines Screen was performed using the standard one-dose NCI protocol, which is described in more detail at https://dtp.cancer.gov/discovery_development/nci-60/default.htm.
# Compounds with GIPRCNT values below 10 were considered active. Activity score was based on GIPRCNT using the following formula: […]
# Score is 0 for GIPRCNT values of 100 or above, 50 for GIPRCNT values of 0, and 100 for GIPRCNT values of -100.
row,SMILES,growth
1,CC1(C)CC[C@]2(C(=O)Nc3ccccn3)CC[C@]3(C)C(=CC[C@@H]4[C@@]5(C)C/C(=C/c6cccnc6)C(=O)C(C)(C)[C@@H]5CC[C@]43C)[C@H]2C1,35.9%
2,CCCCN1CCCn2c1nc1c2c(=O)n(CCC)c(=O)n1CCC,104%
3,COc1cccc(/C=C2\Oc3cc(OCCN4CCCC4)ccc3C2=O)c1,92.2%
4,O=C(CCCCC(=O)N/N=C\c1ccccc1O)N/N=C\c1ccccc1O,58.4%
5,CC(=O)c1cc2c(N)c(C(=O)Nc3ccccc3)sc2nc1C,91.5%
6,Nc1nc2ccc3[nH]ncc3c2c2c1CCCC2,-19% (active)
7,C=CC(COC(c1ccccc1)(c1ccccc1)c1ccccc1)N(CC)CC (stereo not given),65.2%
8,CCOC(=O)n1cc(-c2nonc2-c2cn(C)c3ncccc23)c2cc(F)ccc21,76%
9,CN1CCN=C1c1ccc(NC(=O)c2ccc(C(=O)Nc3ccc(C4=NCCN4C)cc3)cc2)cc1,90.2%
10,O=C1c2cc3c(cc2-c2c1c1ccc(F)cc1c(=O)n2CCCNCCO)OCO3,-57.3% (active)
11,O=[N+]([O-])c1cnc(N2CCN(CC3CC3)CC2)nc1N1CCN(CC2CC2)CC1,95.4%
12,O=C1OC(c2ccccc2)C(O)=C1c1ccccc1 (stereo not given),115%
13,CNc1ccc(-c2cc(=O)oc3ccc(Cl)cc23)cc1,18.5%
14,Oc1cccc(-c2nc(N3CCOCC3)c3c4c(sc3n2)CCCC4)c1,56.3%
15,O=C(CCN1C(=O)/C(=C/c2ccc(Cl)cc2)SC1=S)NCCCN1CCOCC1,101%
16,N#Cc1c(-c2ccc(Cl)cc2)nc(NN=Cc2ccco2)nc1N1CCOCC1,70.8%
17,O=C1C=C(O)C(=O)C(CC2=C(O)C(=O)C=C(O)C2=O)=C1O,113%
18,CCc1nnc(CNc2ccc(Cl)cc2)o1,105%
19,CCC#CC[C@H](O)C/C=C1/C(=O)C=C[C@@H]1C/C=C\CCCC(=O)OC,-13.4% (active)
20,C=C1C(=O)O[C@H]2[C@H]1CC/C(COC(=O)c1cc3cc(OC)ccc3[nH]1)=C\CC[C@@]1(C)O[C@@H]21,-72.6% (active)

row,SMILES,growth
1,CCNC(=O)Oc1ccc(/C(=C(\C)c2ccc(Cl)cc2)c2ccc(OCCN3CCCCC3)cc2)cc1,65.1%
2,O=C1/C(=C/c2cn(-c3ccccc3)nc2-c2ccccc2)SC(=S)N1CCc1ccccc1,102%
3,Cc1ccc(C2Oc3ccccc3C3CC(c4cccs4)=NN32)cc1 (stereo not given),93.4%
4,CCOC(=O)c1cc(C(=O)c2ccc(O)c(O)c2)n2ccc(-c3ccn4c(C(=O)c5ccc(O)c(O)c5)cc(C(=O)OCC)c4c3)cc12,96.7%
5,Cc1cn2c(/C=C3/C(=O)Nc4c3ccc3ccccc43)c(C(F)(F)F)nc2s1,39.5%
6,CN(C)S(=O)(=O)c1cccc(-c2nc3sc4c(c3c(=O)[nH]2)CCCC4)c1,44.1%
7,CN1CCN(CCCOc2cccc3nc(Nc4cc(Cl)cc(Cl)c4)ccc23)CC1,36.7%
8,CC[C@@H]1O[C@H](O[C@@H](c2cnc[nH]2)[C@H](NC(=O)c2nc([C@H](CC(N)=O)NC[C@@H](N)C(N)=O)nc(N)c2C)C(=O)N[C@H](C)[C@H](O)[C@H](C)C(=O)N[C@@H](C(=O)NCCc2nc(-c3nc(C(=O)NCCCCN=C(N)N)cs3)cs2)[C@@H](C)O)[C@H](O[C@@H]2O[C@H](CO)[C@H](O)[C@H](OC(N)=O)[C@@H]2O)[C@H](C)[C@@H]1C,20.9%
9,COC(=O)c1ccc(NC(=O)c2ccc(-c3cccc([N+](=O)[O-])c3)o2)cc1,87.3%
10,O=C(CN1C(=O)/C(=C/c2ccc(Cl)cc2)SC1=S)NCCCN1CCOCC1,97%
11,O=C1OCC2=C1C(c1ccncc1)c1cc3c(cc1N2CCO)OCO3 (stereo not given),99.6%
12,N#Cc1nnn(-c2ccc(S(N)(=O)=O)cc2)c1NCC(=O)c1ccccc1,98%
13,O=C(/C=C/c1ccccc1)c1ccc(O)c(CN2CCN(c3cc4c(cc3F)c(=O)c(C(=O)O)cn4C3CC3)CC2)c1,34.4%
14,O=C1/C(=C/c2ccccc2)SC(=S)N1CCc1ccc(O)cc1,98%
15,C=CC(=O)Nc1cccc(Nc2nc(SC)nc(-c3cccc([N+](=O)[O-])c3)c2C#N)c1,44.8%
16,O=S(=O)(Nc1ccc(I)cc1F)c1ccc(-c2cnc(C3CC3)o2)cc1,71.2%
17,O=C(/C=C/c1cccc(Cl)c1)c1ccc(O)c(CN2CCN(c3cc4c(cc3F)c(=O)c(C(=O)O)cn4C3CC3)CC2)c1,56.4%
18,CNC(=O)c1cc(Oc2ccc(NC(=O)Nc3ccc(Cl)c(SC)c3)c(F)c2)ccn1,29.7%
19,COc1cc2c(cc1O)CC[C@@H]1[C@@H]2CC[C@]2(C)[C@@H](NCCN(C)C)CC[C@@H]12,-77.2% (active)
20,CC1=NN(c2nc(-c3ccc(Cl)cc3)c(C#N)c(N3CCOCC3)n2)C(=O)C1,80.7%
